Experimental data from PubChem BioAssay.

Target: Neurogenic locus notch homolog protein 2 (Homo sapiens) (UniProt Q04721)
Experiment: Notch2 binders on small-molecule microarrays, primary screen, biochemical, small-molecule microarray, 635 nm fluorescence, stem cell growth factors (AID 1073)
Details: Notch2 binding, higher = more signal

Chain of Neurogenic locus notch homolog protein 2 (Homo sapiens) (Q04721 whole entry, looked up): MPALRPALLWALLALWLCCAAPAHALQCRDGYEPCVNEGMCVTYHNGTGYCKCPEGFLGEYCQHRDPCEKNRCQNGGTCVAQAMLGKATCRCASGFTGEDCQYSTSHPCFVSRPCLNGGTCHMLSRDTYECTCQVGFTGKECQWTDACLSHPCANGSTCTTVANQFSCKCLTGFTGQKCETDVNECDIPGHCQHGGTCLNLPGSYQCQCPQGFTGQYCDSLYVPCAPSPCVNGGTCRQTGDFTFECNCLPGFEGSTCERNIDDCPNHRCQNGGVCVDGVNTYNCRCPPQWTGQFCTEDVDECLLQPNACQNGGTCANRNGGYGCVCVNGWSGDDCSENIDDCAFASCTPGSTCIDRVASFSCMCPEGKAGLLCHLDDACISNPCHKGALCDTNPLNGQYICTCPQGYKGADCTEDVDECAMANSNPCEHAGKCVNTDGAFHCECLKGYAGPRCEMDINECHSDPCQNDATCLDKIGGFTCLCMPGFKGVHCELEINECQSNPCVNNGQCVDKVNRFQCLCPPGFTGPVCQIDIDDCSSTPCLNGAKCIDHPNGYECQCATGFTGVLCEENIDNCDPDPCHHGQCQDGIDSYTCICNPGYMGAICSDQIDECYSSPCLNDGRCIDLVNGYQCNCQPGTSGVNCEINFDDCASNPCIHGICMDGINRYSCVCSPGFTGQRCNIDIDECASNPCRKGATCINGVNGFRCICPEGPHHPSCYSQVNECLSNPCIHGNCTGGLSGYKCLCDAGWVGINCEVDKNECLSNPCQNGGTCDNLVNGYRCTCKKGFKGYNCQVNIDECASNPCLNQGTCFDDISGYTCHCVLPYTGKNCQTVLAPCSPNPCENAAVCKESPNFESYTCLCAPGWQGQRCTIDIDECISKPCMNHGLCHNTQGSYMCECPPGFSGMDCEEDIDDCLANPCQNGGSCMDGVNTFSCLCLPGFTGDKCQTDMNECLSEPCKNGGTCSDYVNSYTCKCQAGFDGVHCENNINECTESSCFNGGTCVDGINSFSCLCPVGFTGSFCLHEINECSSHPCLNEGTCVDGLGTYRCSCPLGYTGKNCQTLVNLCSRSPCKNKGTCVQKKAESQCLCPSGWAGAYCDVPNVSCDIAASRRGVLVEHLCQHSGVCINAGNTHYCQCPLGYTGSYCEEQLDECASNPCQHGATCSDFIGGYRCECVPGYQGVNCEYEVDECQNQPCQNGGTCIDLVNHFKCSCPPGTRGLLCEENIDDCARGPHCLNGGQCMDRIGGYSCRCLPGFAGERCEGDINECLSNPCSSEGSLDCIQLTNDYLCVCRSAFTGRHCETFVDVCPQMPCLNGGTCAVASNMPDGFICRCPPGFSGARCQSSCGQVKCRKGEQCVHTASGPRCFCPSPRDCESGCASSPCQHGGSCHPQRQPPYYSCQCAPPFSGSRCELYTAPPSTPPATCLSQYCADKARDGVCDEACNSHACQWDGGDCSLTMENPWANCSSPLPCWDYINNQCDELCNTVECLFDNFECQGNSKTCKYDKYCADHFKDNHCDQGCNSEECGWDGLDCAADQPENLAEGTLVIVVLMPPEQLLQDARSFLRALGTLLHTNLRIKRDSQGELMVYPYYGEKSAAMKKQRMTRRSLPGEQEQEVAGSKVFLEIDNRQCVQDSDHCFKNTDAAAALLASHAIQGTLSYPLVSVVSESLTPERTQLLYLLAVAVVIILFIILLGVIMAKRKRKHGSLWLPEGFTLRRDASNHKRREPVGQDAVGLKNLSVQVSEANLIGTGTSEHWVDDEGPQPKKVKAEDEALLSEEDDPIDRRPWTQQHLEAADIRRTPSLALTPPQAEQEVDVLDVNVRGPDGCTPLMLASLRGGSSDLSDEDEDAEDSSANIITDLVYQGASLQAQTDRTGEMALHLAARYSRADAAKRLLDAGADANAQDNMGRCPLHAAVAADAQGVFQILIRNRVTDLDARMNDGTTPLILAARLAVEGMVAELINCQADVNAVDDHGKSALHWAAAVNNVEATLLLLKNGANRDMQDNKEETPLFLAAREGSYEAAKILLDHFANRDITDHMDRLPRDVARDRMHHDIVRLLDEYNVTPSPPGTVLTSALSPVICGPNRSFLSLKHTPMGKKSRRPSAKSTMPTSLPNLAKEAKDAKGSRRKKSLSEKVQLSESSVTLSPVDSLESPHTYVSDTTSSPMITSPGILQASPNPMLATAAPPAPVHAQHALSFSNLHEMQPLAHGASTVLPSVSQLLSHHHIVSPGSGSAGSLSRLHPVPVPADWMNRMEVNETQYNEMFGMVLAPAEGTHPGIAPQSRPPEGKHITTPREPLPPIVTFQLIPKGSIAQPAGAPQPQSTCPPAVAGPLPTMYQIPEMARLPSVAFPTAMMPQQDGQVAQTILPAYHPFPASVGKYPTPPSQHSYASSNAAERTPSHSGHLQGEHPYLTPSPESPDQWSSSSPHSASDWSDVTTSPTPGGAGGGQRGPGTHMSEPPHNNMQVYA

Compound | composite z-score
COCCOC(=O)N1C(=O)[C@@]2(c3cc(C#Cc4ccc(OC)cc4)ccc31)[C@H](C(=O)N1CCN(c3ncccn3)CC1)[C@H]1C(=O)O[C@H](c3ccccc3)[C@H](c3ccccc3)N1[C@@H]2c1ccc(O)cc1 | -0.202
COC(=O)C(CC#Cc1ccc2c(c1)[C@]1(C(=O)N2)[C@H](C(=O)NC[C@H](O)c2ccccc2)[C@H]2C(=O)O[C@H](c3ccccc3)[C@H](c3ccccc3)N2[C@@H]1c1ccc(OCCO)cc1)C(=O)OC | 1.37
O=C1C2C=CC(C(O)c3ccc(-c4ccccc4)s3)N(n3cnnc3)C2C(=O)N1Cc1ccccc1 (stereo not drawn) | 0.207
O=c1cccc(C=Cc2ccccc2)o1 | -1.03
C=C(C(=O)CC[C@H](OC(C)=O)c1ccc(OCCO)cc1)C(C)C | 1.49
CCCC[C@H]1OB(O)C[C@H]2C1=C(C)C[C@H]1C(=O)N(Cc3ccccc3)C(=O)[C@H]12 | 0.316
CCCCC(CC)C(O)C1C=CC2C(=O)N(c3ccccc3)C(=O)C2N1Nc1ccccc1 (stereo not drawn) | 1.46
O=C(OCCF)C1=CCC(c2cccc(Cl)c2)O1 (stereo not drawn) | 0.926
COCC1=C2[C@@H](CCc3ccccc3)OB(O)C[C@@H]2[C@@H]2C(=O)N(Cc3ccccc3)C(=O)[C@@H]2C1 | -0.0585
CC(C)C[C@@H]1NC(=O)[C@H]2C[C@@H](C(=O)NCCCCCNC(=O)CS)[C@@H](c3cccc(OCCO)c3)N2C1=O | 1.25
COc1ccc(CCN2C(=O)[C@@]3(Cc4ccccc42)c2ccccc2C(=O)N(Cc2ccccc2Cl)[C@H]3c2ccc(CO)cc2)cc1 | -0.13
CCCCCN1CC=CC23O[C@@H]4C=CCOC(=O)[C@@H]4[C@H]2C(=O)N(CCCO)[C@@H]3C1=O (stereo partly drawn) | -0.661
O=C1OCCC=C[C@H]2OC34C=CCN(Cc5ccccc5)C(=O)[C@H]3N(CCCCCCO)C(=O)[C@@H]4C12 (stereo partly drawn) | -0.91
CN(C)CCCCNC(=O)[C@H]1C[C@H]2C(=O)N[C@@H](Cc3ccccc3)C(=O)N2[C@H]1c1ccc(O)cc1 | 1.37
COCCOC(=O)N1C(=O)[C@@]2(c3cc(C#CCC(C(=O)OC)C(=O)OC)ccc31)[C@H](c1ccccc1OCCO)N1[C@H](c3ccccc3)[C@H](c3ccccc3)OC(=O)[C@H]1[C@@H]2C(=O)N1CCc2cc(OC)c(OC)cc2C1 | 1.46
COC(=O)[C@@]1(Cc2ccccc2)[C@H]2c3cc(C(=O)N(C)C)n(Cc4c(-c5ccccc5)noc4C)c3C[C@H]2CN1C(=O)c1ccccc1 | 1.66
O=C1C[C@@](C(=O)NC2CC2)(c2ccc([N+](=O)[O-])cc2)[C@@H](c2ccc(CO)cc2)N1CC12CC3CC(CC(C3)C1)C2 | 1.4
COCCOC(=O)N1C(=O)[C@@]2(c3cc(C#CC4=CCCCC4)ccc31)[C@H](C(=O)NC[C@H](O)c1ccccc1)[C@H]1C(=O)O[C@H](c3ccccc3)[C@H](c3ccccc3)N1[C@@H]2c1ccc(O)cc1 | 1.23
CC(C)NC(=O)[C@@]1(Cc2ccccc2I)c2ccccc2C(=O)N(Cc2ccccc2)[C@H]1c1ccc(CO)cc1 | 0.787
O=C1N(CCS(=O)(=O)c2ccccc2)c2ccccc2C[C@@]12COC(c1ccc(OCCCO)cc1)=N2 | 1.33
CC(C)(C)N1CC=CC23O[C@@H]4C=CCOC(=O)[C@@H]4[C@H]2C(=O)N(CCCCCO)[C@@H]3C1=O (stereo partly drawn) | -1.38
COCCOC(=O)N1C(=O)[C@@]2(c3cc(C#CCNC(N)=O)ccc31)[C@H](C(=O)N1CCN(c3ncccn3)CC1)[C@H]1C(=O)O[C@H](c3ccccc3)[C@H](c3ccccc3)N1[C@@H]2c1ccccc1OCCO | 1.12
COCCOC(=O)N1C(=O)[C@@]2(c3ccccc31)[C@H](c1ccc(O)cc1)N1[C@H](c3ccccc3)[C@H](c3ccccc3)OC(=O)[C@H]1[C@@H]2C(=O)N1CCc2cc(OC)c(OC)cc2C1 | 1.15
CCCN1C(=O)[C@]2(COC(c3ccc(OCCCO)cc3)=N2)Cc2ccccc21 | 0.419
NC(=O)NCC#Cc1ccc2c(c1)[C@]1(C(=O)N2)[C@H](C(=O)NC[C@H](O)c2ccccc2)[C@H]2C(=O)O[C@H](c3ccccc3)[C@H](c3ccccc3)N2[C@@H]1c1ccc(O)cc1 | 0.857
CC(C)N1C(=O)c2ccccc2[C@@H](C(=O)NCCCN(C)C)[C@@H]1c1ccc(CO)cc1 | 0.102
CC(C)=CCCC(C)=CC(O)C1C=CC2C(=O)N(c3ccccc3)C(=O)C2N1Nc1ccccc1 (stereo not drawn) | 1.64
CN(C)CCCCCCNC(=O)[C@H]1C[C@H]2C(=O)N[C@@H](CCCCN)C(=O)N2[C@H]1c1ccc(O)cc1 | 1.27
